The entries come from a sample that favours hits as a whole.
Dicer processing: inhibitors of human Dicer processing of pre-microRNA; Q9UPY3; cat-ELCCA pre-miR-21 Dicer processing, chemiluminescence; hits give high values; z-score at 25 µM; hit rate 6% among 47,000; AID 1347074; in the data active = z-score above about 3, passing the limit was not always enough;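 also: plate controls were vehicle for no effect and no enzyme for full effect; higher signal means more uncleaved substrate so more Dicer inhibition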
* hit, by the source's call.

SMILES	Dicer processing
Cc1nc(Nc2nc3ccccc3c(=O)[nH]2)nc2c(C)cccc12	4*
CC1CCc2c(sc3ncn(CC(=O)N/N=C/c4cccnc4)c(=O)c23)C1 (stereo not drawn)	0.75
CC(C)N(C(=O)CN(C#N)c1nc(N(C)C)nc(N(C)C)n1)c1ccccc1	5.2*
COc1cccc(OC)c1C(=O)Nc1ccccc1NC(=O)c1c(OC)cccc1OC	-2.1
O=C(Nc1ccc(-c2nc3cc(Cl)ccc3o2)cc1)c1ccc([N+](=O)[O-])o1	1.2
COc1c(C(=O)O/N=C/c2c(F)cccc2Cl)csc1Cl	0.89
COc1ccc2c(c1)CCCN2Cc1c[nH]c2ccccc12	-1.9
N[C@@H](CCCC(=O)O)C(=O)O	0.32
c1ccc(C(Cc2nc(-c3ccncc3)no2)c2ccccc2)cc1	0.43
CCCCn1c(C)cc(=S)cc1C	4.5*
CNc1nc(C)nc(-c2ccccc2O)n1	1.3
O=C(CCSc1nc(-c2ccco2)cc(C(F)(F)F)n1)Nc1ccccc1	-0.26
CCC1(C)Cc2c(C#N)c(N)n(C)c(=S)c2CO1 (stereo not drawn)	-0.28
Cc1cc(C)nc(NS(=O)(=O)c2ccc(N3C(=O)C4C5C=CC(C5)C4C3=O)cc2)n1 (stereo not drawn)	0.33
CC(C)(C)OC(=O)/C(C#N)=C/c1ccc([N+](=O)[O-])cc1	8.3
CC(C)(C)c1csc(-c2ccc(-n3cncn3)nc2)n1	-0.87
C=CCSC1=C(C#N)C(c2cccc(Cl)c2)CC(=O)N1 (stereo not drawn)	1.7
O=C1CC(c2cn(Cc3ccccc3)c3ccccc23)C(=O)N1c1ccc(O)cc1 (stereo not drawn)	5.6*
Cn1c(=O)n(CC(=O)O)c(=O)c2c1nc1n2CCCN1C1CCCCC1	0.87
COc1ccc(/C=C/c2nn3c(COc4ccccc4)nnc3s2)cc1	-1.5
CCOc1cc(C2Nc3cccc4cccc(c34)N2)ccc1O	2.9
O=C(CC1(O)C(=O)N(CCCc2ccccc2)c2ccccc21)c1ccccc1O (stereo not drawn)	-0.51
O=C(NNC(=S)Nc1ccc(OCc2ccccc2)cc1)c1ccco1	-0.45
CC(=NCCc1ccc(Cl)cc1)c1ccccc1O	5.2*
Cc1ccc(S(=O)(=O)Nc2cc(Cl)c3oc4c(c3c2)C(=O)CCC4)c(C)c1	3.1*
SMILES	Dicer processing
COc1ccccc1N1C(=O)CS/C1=N\N=C\c1ccccc1OC(=O)c1ccc(Cl)cc1	2.9
CCCc1c(Cc2c(F)cccc2Cl)c(=O)oc2cc(OS(C)(=O)=O)ccc12	0.67
Cc1cc(NC(=O)c2ccccc2)n(-c2ccccc2)n1	-1.1
Cc1cc(Cc2ccc(Cl)cc2)c(=O)[nH]n1	-0.59
CCCN1C(=O)C2(/C(=C(/O)c3ccc(OCC)cc3)C(=O)C(=O)N2CCN(C)C)c2ccccc21 (stereo not drawn)	51
CCCOC(=O)C(C)Oc1ccc2c(=O)c(-c3ccc(Cl)cc3)coc2c1 (stereo not drawn)	3.2*
Cc1ccc(-c2nnc3c4ccccc4c(C)nn23)cc1S(=O)(=O)NC(C)(C)C	1.1
CSc1sc(NC(=O)Nc2cccc(C(F)(F)F)c2)cc1S(=O)(=O)C(C)C	3.3*
CC(NC(=O)C1(c2ccccc2)CCCC1)C1COc2ccccc2O1 (stereo not drawn)	-1.7
COc1cc(/C=N/n2cnc3c(sc(=S)n3C)c2=O)ccc1O	-1.7
Cc1ccc(Cl)cc1N1C(=O)CCC(C)(C)C1=O	3.3*
COc1ccc(Br)cc1CNC(C)(C)CO	-1.1
Cc1cc(=O)n2[nH]c(-c3ccccc3)c(Br)c2n1	-1.2
CCOC(=O)C1=C(C)Nc2nnnn2C1c1ccc(OC)c(OC)c1 (stereo not drawn)	1.6
Cc1noc(C)c1S(=O)(=O)N(CCC#N)Cc1ccccc1	-0.06
COc1ccc(C(=O)OCC(=O)c2ccc(Br)cc2)cc1OC	0.14
CCn1c(NCc2ccc(N(C)C)cc2)nc2ccccc21	-0.31
CCOc1cc(C2C(C#N)=C(N)Oc3n[nH]c(C)c32)ccc1OCc1ccccc1 (stereo not drawn)	-6
COc1ccc(/C(O)=C2\C(=O)C(=O)N(c3nnc(C)s3)C2c2ccc(C(C)C)cc2)cc1 (stereo not drawn)	1.3
CC(=O)Nc1sc2c(c1C(=O)O)CC(C)(C)OC2	-1.3
CN(/N=C/c1ncc(C(F)(F)F)cc1Cl)C(=O)c1ccc(F)cc1Cl	-1
Cc1ccc(-c2nnc3c4ccccc4c(C)nn23)cc1S(=O)(=O)N1CCCC1	3.2*
OCCN1C[C@H](O)[C@@H](O)[C@H](O)[C@H]1CO	0.15
Cc1ccc(-c2cc(Cc3cccn3-c3ccc(Cl)cc3)c(=O)[nH]n2)cc1	3.8*
O=C(Nc1ccc(Br)c(Cl)c1)c1cccs1	-0.39
SMILES	Dicer processing
Cc1nc(-c2coc3c(C)c(O)c(CN(C)C)cc3c2=O)cs1	-0.18
O=C(Nc1ccc2ccccc2n1)c1c(Cl)cccc1Cl	1.7
COc1cccc(N2CC(=O)N(N)CC2=O)c1	3.8*
COC(=O)c1ccc(Cn2c(C)cc(C)[n+]2C)o1	2.9
FC(F)(F)c1cccc(NC(=S)Nc2cccc(C(F)(F)F)c2)c1	0.22
Cc1c(NC(=O)C2CCCCC2)cccc1[N+](=O)[O-]	-1.1
CCO/C=C1\SC(=S)N(CCc2ccccc2)C1=O	-1.2
CCN1C(=O)C2(/C(=C(/O)c3ccc(OC)cc3)C(=O)C(=O)N2CCOC)c2ccccc21 (stereo not drawn)	0.23
O=C1/C(=C\c2ccc(F)cc2)N=C(c2ccccc2)N1Cc1ccc(F)cc1	-0.65
O=c1[nH]c2ccc(Nc3nc4ccccc4nc3NS(=O)(=O)c3ccc(Cl)cc3)cc2[nH]1	2.4
CC1(C)CC(=O)C2=C(C1)c1c(ccc3ccccc13)NC2c1ccc(O)cc1 (stereo not drawn)	1
N#CCCN(Cc1cccnc1)C(=S)NC1CC2C=CC1C2 (stereo not drawn)	1.3
O=[N+]([O-])C1=Cc2ccccc2OC1c1ccccc1Cl (stereo not drawn)	2.5
COc1ccc2cc(C(=O)Nc3ccc(Cl)cc3)sc(=O)c2c1OC	-4
CCOC(=O)C1=C(C)Nc2nnnn2C1c1ccccc1 (stereo not drawn)	3.1*
COC(=O)Cn1c(=O)oc2ccc(C)cc21	3.7*
COC(=O)C1=C(C)NC(=O)CC1c1ccc(F)cc1 (stereo not drawn)	2.2
CCC1(C)CC(=O)N(c2ccc(F)c(Cl)c2)C(=O)C1	2.7
O=S(=O)(c1cc(Br)c(Br)s1)N1CCCCC1	0.86
O=C1NC(=O)c2ccc(N3CCOCC3)c3cccc1c23	1.3
O=S(=O)(Nc1ccc2c(c1)nc1n2CCN(Cc2ccccc2)C1)c1ccc(Cl)cc1	1.6
CC(C)(C)NC(=O)c1cc2nc3c(c(C(F)(F)F)n2n1)CCc1ccccc1-3	3.6*
COc1ccc(Cl)cc1S(=O)(=O)N1CCCC(C)C1 (stereo not drawn)	1.2
CCOC(=O)c1sc(=S)n(-c2ccc(Cl)cc2)c1C	0.39
CCCCn1c(=O)c2c(O)cc(=O)oc2c2ccccc21	-2
Cc1ccc(OCC(O)CN2C(=O)NC(C)(C)C2=O)cc1C (stereo not drawn)	0.02

Assay outcomes as filed in PubChem BioAssay.
